Data taken from PubChem BioAssay (Tox21).
Records with an inconclusive call do not appear. Activity calls are given as the source filed them. Unless noted, calls follow the shape of the dose curve; as a rule, active = well fitted curve in the direction sought with a large enough effect in the repeat runs; inconclusive = weak or mixed curves; inactive = no such curve, though single readings can be large; an effect the other way counts as inactive or inconclusive.

Legend:
[1] = qHTS assay to identify small molecule agonists of the estrogen receptor alpha (ER-alpha) signaling pathway in the presence of an antagonist - cell viability counter screen (AID 1259386);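 also: series mostly up to about 92 µM; cells exposed to compounds for 22 h at 37 °C before the viability read; nearly all actives have a fitted effect of over 30% in size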
Summary of the method: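 Using estrogen-depleted VM7Luc4E2 cells, the 15-concentration compound series was applied together with 10.0nM ICI-182,780 and incubated 22hr at 37C/5% CO2. Cell viability was then scored by CellTiter-Fluor.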

[2] = qHTS assay to identify small molecule antagonists of the progesterone receptor (PR) signaling pathway - cell viability counter screen (AID 1346798); also: series mostly up to about 92 µM; nearly all actives have a fitted effect of over 50% in size
Summary of the method: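 In the same plates used for the beta-lactamase readout, cell viability of compound- and R5020-treated PR-UAS-bla HEK293T cells (16 hr, 37C) was assessed by CellTiter-Glo luminescence.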

[3] = qHTS assay to identify small molecule antagonists of the TGF-beta/Smad signaling pathway - cell viability counter screen (AID 1346824); also: nearly all actives have a fitted effect of over 50% in size
Summary of the method: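 SBE-bla HEK 293T cells, incubated overnight, then compound plus 0.25 ng/mL TGF-beta1 (stock added) for 5 hr at 37 C. Viability was read in the same wells by CellTiter-Glo luminescence after 30 min at room temperature.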

[4] = qHTS assay to identify small molecule agonists of the TGF-beta/Smad signaling pathway - cell viability counter screen (AID 1346829); also: top concentration of the series differs between compounds; nearly all actives have a fitted effect of over 45% in size
Summary of the method: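 SBE-bla HEK 293T cells plated overnight, compound exposure 5 hr at 37 C. Viability read in the same wells by CellTiter-Glo luminescence after 30 min at room temperature, following the beta-lactamase read.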

[5] = target: Thyrotropin-releasing hormone receptor (Homo sapiens) (UniProt P34981); test: qHTS assay to identify small molecule antagonists of the thyrotropin-releasing hormone receptor (TRHR) signaling pathway (AID 1346877; active = well fitted inhibition curve with a large enough effect in the repeat runs, not every such curve was filed as active; also: series mostly up to about 51 µM)
Thyrotropin-releasing hormone receptor (Homo sapiens), sequence (P34981 whole entry, looked up): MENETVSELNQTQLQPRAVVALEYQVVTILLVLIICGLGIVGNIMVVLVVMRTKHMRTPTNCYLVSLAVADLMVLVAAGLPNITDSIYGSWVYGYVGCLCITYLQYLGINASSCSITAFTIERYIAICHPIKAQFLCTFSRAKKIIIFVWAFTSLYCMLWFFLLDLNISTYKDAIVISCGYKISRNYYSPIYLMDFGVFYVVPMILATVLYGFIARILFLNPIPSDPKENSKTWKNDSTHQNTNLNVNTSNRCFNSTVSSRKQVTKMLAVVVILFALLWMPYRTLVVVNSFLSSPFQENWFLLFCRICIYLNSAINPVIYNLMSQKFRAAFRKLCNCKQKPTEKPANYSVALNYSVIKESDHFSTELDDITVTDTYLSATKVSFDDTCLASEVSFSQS
Summary of the method: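 Calcium signal in dye-loaded TRHR/HEK293 cells; compounds added 5 min before TRH (1 nM final); fluorescence monitored 3 min at 1 s steps.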

[6] = target: Thyrotropin-releasing hormone receptor (Homo sapiens) (UniProt P34981); test: qHTS assay to identify small molecule agonists of the thyrotropin-releasing hormone receptor (TRHR) signaling pathway (AID 1346891; calls by dose curve; also: series mostly up to about 58 µM)
Summary of the method: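 Readout was intracellular calcium fluorescence in TRHR-Hek293 cells. Cells were incubated 18 h, dye-loaded 2 h at 37 °C, and treated with compound in agonist mode.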

[7] = Human pregnane X receptor (PXR) small molecule agonists, qHTS cell viability counter screen (AID 1346977); also: nearly all actives have a fitted effect of over 50% in size; also: potency is read from the fitted curve at half-maximal effect
Summary of the method: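 In each well, the PXR reporter HepG2 line was checked for viability: CellTiter-Fluor reagent added 23hr post-dosing, fluorescence read after 1hr incubation at 37C.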

[8] = target: Nuclear receptor subfamily 1 group I member 2 (Rattus norvegicus) (UniProt Q9R1A7); test: Rat pregnane X receptor (rPXR) activation by small molecules, qHTS assay (AID 1346983); conditions: rPXR luciferase reporter cells, One-Glo luminescence, 24 h; max activation: hits give high values; also: nearly all actives have a fitted effect of over 20% in size
Nuclear receptor subfamily 1 group I member 2 (Rattus norvegicus), sequence (Q9R1A7 whole entry, looked up): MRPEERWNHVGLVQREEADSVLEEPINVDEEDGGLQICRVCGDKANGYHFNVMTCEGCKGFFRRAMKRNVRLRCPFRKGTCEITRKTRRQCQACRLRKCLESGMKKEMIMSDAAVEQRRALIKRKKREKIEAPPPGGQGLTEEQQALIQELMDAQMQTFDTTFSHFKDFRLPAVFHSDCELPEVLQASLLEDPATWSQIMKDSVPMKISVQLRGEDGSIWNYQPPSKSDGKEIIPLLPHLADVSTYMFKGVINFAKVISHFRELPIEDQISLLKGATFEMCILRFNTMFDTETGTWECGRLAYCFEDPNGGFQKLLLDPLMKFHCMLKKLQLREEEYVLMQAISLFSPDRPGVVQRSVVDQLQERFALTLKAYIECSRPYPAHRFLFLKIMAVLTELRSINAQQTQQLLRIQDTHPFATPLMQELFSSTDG
Summary of the method: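 Cell-based rPXR activation assay: rPXR cells, 2,000 per well, rested 5hr at 37 C, then exposed to compounds in DMSO for 24 hr at 37 C. Luciferase activity read by One-Glo luminescence after 30 min at room temperature.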

[9] = target: Nuclear receptor subfamily 1 group I member 2 (Homo sapiens) (UniProt O75469); test: CYP3A4 induction through human pregnane X receptor (PXR) by small molecules, qHTS assay (AID 1346984); also: nearly all actives have a fitted effect of over 40% in size; also: potency is read from the fitted curve at half-maximal effect
Nuclear receptor subfamily 1 group I member 2 (Homo sapiens), sequence (O75469 whole entry, looked up): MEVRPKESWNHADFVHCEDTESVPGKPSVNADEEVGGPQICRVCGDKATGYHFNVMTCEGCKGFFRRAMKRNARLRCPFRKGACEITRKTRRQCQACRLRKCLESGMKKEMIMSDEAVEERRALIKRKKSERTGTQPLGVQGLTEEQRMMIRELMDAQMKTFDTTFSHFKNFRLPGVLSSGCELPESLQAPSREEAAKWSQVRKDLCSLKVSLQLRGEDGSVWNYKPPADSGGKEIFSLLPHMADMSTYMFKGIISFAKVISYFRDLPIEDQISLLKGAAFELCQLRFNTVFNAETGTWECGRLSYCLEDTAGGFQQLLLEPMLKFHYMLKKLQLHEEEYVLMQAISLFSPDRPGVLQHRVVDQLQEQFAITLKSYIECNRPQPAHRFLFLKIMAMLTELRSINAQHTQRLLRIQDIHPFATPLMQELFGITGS
Summary of the method: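 Cells (DPX-2; HepG2 with PXR element plus CYP3A4-promoter luciferase) settled 5hr, then were treated 24hr at 37C. A 3hr, 3uM-final Luciferin-IPA step preceded luminescence measurement with One-Glo.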

[10] = target: Nuclear receptor subfamily 1 group I member 2 (Homo sapiens) (UniProt O75469); test: Human pregnane X receptor (PXR) activation by small molecules, qHTS assay (AID 1346985); also: nearly all actives have a fitted effect of over 40% in size; also: potency is read from the fitted curve at half-maximal effect
Summary of the method: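 DPX-2 cells (HepG2 co-transfected with a PXR response element and a CYP3A4-promoter luciferase construct) were seeded at 2,000 per well, rested 5 hr at 37C, then exposed to DMSO-dissolved compounds for 24 hr. Activation was read as luciferase luminescence.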

[11] = target: Cytochrome P450 2D6 (Homo sapiens) (UniProt P10635); test: Cytochrome P450 Family 2 Subfamily D Member 6 (CYP2D6) small molecule antagonists: luciferase reporter qHTS assay (AID 1671196); also: nearly all actives have a fitted effect of over 50% in size; also: potency is read from the fitted curve at half-maximal effect
Cytochrome P450 2D6 (Homo sapiens), sequence (P10635 whole entry, looked up): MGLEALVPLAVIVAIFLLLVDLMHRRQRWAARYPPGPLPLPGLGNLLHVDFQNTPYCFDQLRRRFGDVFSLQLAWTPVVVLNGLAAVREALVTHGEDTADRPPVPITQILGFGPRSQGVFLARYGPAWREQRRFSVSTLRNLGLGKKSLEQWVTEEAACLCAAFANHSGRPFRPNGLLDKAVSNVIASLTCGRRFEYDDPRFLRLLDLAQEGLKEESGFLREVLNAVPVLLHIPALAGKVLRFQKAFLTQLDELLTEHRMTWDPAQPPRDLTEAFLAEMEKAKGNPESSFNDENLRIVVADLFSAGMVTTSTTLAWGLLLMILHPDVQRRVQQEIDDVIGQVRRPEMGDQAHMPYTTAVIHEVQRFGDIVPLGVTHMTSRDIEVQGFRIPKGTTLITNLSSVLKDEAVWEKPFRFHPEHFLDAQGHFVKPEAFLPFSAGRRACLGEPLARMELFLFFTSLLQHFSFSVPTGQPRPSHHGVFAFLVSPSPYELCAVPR
Summary of the method: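 Room-temperature luminescent CYP2D6 activity assay: compound preincubated 10 min with enzyme–substrate mix, NADPH-initiated reaction 1 h, detection reagent 20 min before reading.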

[12] = target: Progesterone receptor (Homo sapiens) (UniProt P06401); test: qHTS assay to identify small molecule agonists of the progesterone receptor (PR) signaling pathway (AID 1346784; calls by dose curve; also: nearly all actives have a fitted effect of over 30% in size)
Progesterone receptor (Homo sapiens), sequence (P06401 whole entry, looked up): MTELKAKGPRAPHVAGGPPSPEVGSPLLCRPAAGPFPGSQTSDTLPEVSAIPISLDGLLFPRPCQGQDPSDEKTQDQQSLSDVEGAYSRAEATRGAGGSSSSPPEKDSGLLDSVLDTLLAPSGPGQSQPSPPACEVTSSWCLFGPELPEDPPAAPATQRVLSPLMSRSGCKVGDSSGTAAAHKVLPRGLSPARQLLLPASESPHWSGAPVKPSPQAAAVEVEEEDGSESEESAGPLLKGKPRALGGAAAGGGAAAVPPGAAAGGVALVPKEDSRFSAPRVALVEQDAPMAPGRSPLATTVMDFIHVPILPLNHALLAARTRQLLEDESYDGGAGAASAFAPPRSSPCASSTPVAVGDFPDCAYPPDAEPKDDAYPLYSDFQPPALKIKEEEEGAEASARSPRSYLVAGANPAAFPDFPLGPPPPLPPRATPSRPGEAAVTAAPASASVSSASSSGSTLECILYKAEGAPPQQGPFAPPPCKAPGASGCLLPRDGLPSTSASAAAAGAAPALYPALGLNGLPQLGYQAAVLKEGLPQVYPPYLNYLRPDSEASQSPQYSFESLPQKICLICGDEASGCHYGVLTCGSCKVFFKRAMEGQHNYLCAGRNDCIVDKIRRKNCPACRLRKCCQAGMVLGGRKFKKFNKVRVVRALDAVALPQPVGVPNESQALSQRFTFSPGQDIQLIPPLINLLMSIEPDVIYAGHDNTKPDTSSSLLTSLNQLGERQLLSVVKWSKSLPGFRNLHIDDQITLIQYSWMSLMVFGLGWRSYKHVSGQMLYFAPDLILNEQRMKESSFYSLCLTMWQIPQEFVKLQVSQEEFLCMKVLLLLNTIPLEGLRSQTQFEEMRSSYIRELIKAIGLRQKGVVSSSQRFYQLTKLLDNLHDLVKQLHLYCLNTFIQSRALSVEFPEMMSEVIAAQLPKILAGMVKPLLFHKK
Summary of the method: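 Reporter assay, GripTite PR-UAS-bla HEK 293T cells: 16 hr exposure to DMSO-dissolved compounds at 37C, 5% CO2, in steroid-depleted (2% charcoal-stripped FBS) medium; beta-lactamase measured by FRET fluorescence.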

[13] = qHTS assay to identify small molecule agonists of the progesterone receptor (PR) signaling pathway - cell viability counter screen (AID 1346799; calls by dose curve; also: nearly all actives have a fitted effect of over 45% in size)
Summary of the method: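 Multiplexed viability read: CellTiter-Glo luminescence, 30 min RT, following LiveBLAzer FRET measurement on PR-UAS-bla HEK293T cells exposed to compounds 16 hr.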

[14] = qHTS assay to identify small molecule agonists of the TGF-beta/Smad signaling pathway (AID 1346859; active = well fitted activation curve with a large enough effect in the signal ratio in the repeat runs, not every such curve was filed as active; the % refers to the signal ratio; also: series mostly up to about 77 µM)
Summary of the method: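 Screening used HEK 293T SBE-bla cells at 4,000/well. Test agents: 5 hr, 37 C. Detection: FRET substrate, 2 hr RT, then excitation 405 nm with emissions at 460 and 530 nm.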

[15] = Caspase-3/7 induction in HepG2 cells by small molecules, qHTS assay (AID 1346978); also: nearly all actives have a fitted effect of over 15% in size
Summary of the method: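 Wild-type HepG2 cells, 2,000/well, settled 5 hr at 37 C and 5% CO2, then compound-treated for 17 hr; caspase-3/7 activity read by luminescent Caspase-Glo 3/7 after 30 min at room temperature.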

[16] = Caspase-3/7 induction in HepG2 cells by small molecules, qHTS cell viability counter screen (AID 1346981); also: nearly all actives have a fitted effect of over 30% in size; also: potency is read from the fitted curve at half-maximal effect; as to activity change, negative = cytotoxicity: series mostly up to about 92 µM
Summary of the method: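 After a 5-hr attachment period at 37 C and 5% CO2, wild-type HepG2 cells received compounds in DMSO. Sixteen hours later CellTiter-Fluor was dispensed and the fluorescent signal quantified after a further hour.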

[17] = target: Nuclear receptor subfamily 1 group I member 2 (Homo sapiens) (UniProt O75469); test: Human pregnane X receptor (PXR) small molecule agonists, qHTS assay (AID 1346982); also: nearly all actives have a fitted effect of over 35% in size; also: potency is read from the fitted curve at half-maximal effect
Summary of the method: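 Tox21 qHTS; PXR-Luc HepG2; compounds pinned from DMSO; 24 hr, 37 C; ONE-Glo luciferase detection, 30 min room temperature.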

[18] = Caspase-3/7 induction in CHO-K1 cells by small molecules, qHTS assay (AID 1346980); also: nearly all actives have a fitted effect of over 15% in size
Summary of the method: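 Wild-type CHO-K1 cells exposed to compounds for 17hr at 37 C, 5% CO2. Caspase-3/7 activity then measured by Caspase-Glo 3/7 luminescence after 30min at room temperature.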

[19] = Caspase-3/7 induction in CHO-K1 cells by small molecules, qHTS cell viability counter screen (AID 1346979); also: nearly all actives have a fitted effect of over 35% in size; also: potency is read from the fitted curve at half-maximal effect
Summary of the method: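 Following a 5hr settling period, CHO-K1 cells at 1,500 per well received DMSO-dissolved compounds. Cell viability was quantified 16hr later by CellTiter-Fluor fluorescence, measured after 1hr with reagent at 37C.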

[20] = target: Progesterone receptor (Homo sapiens) (UniProt P06401); test: qHTS assay to identify small molecule antagonists of the progesterone receptor (PR) signaling pathway (AID 1346795; active = well fitted inhibition curve with a large enough effect in the signal ratio in the repeat runs, not every such curve was filed as active; the % refers to the signal ratio)
Summary of the method: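 Stimulus R5020 at 1 nM final; cells HEK293T PR-UAS-bla; medium with 2% charcoal-stripped FBS; compound exposure 16 hr at 37C, 5% CO2; detection by FRET beta-lactamase substrate, 2 hr, room temperature.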
% is scaled to controls: 0 for no effect and ±100 for the full control effect.

C[C@H](CCC(=O)O)[C@H]1CC[C@H]2[C@@H]3[C@H](O)C[C@@H]4C[C@H](O)CC[C@]4(C)[C@H]3CC[C@]12C
inactive: Potency [1] | Potency [2] | Potency [3] | Potency [4] | outcome [5] | Potency [6] | Potency [7] | max activation [8] -0.524% | Potency [9] | Potency [10]
active: Potency [11] 56.6 µM

C=CC(=O)OCC(C)OCC(C)OCC(C)OC(=O)C=C (stereo unspecified)
inactive: outcome [12] | Potency [2] | Potency [13] | Potency [3] | outcome [14] | outcome [5] | Potency [6] | Potency [7] | outcome [15] | Potency [16] | Potency [17] | Potency [11]

Nc1ccc(C(=O)N2CC3CC(CN(Cc4ccccc4)C3)C2)cc1
inactive: Potency [1] | Potency [2] | Potency [3] | Potency [4] | outcome [14] | outcome [5] | Potency [6] | Potency [7] | outcome [15] | Potency [18] | Potency [16] | Potency [17]

CCc1nn(C2CCCCC2)c2cc(C3(C#N)CCC(C(=O)O)CC3)ccc12 (stereo unspecified)
inactive: Potency [3] | Potency [4] | outcome [5] | Potency [6] | outcome [15] | Potency [18] | Potency [11]
active: Potency [7] 48.6 µM | Potency [19] 27.3 µM | Potency [16] 15.4 µM | Potency [17] 68.6 µM

C=C(C)C(=O)OCCOc1ccccc1
inactive: Potency [1] | Potency [13] | Potency [3] | Potency [4] | outcome [14] | outcome [5] | Potency [7] | outcome [15] | Potency [19] | Potency [16] | Potency [11]

CC(=O)CC(=O)c1ccccc1
inactive: Potency [1] | Potency [2] | Potency [3] | Potency [4] | outcome [14] | outcome [5] | Potency [6] | Potency [7] | Potency [19] | Potency [18] | Potency [16]

CC(C)NCC(O)COc1ccc(CC(N)=O)cc1 (stereo unspecified)
inactive: outcome [12] | Potency [20] | Potency [2] | Potency [13] | Potency [3] | Potency [4] | outcome [14] | outcome [5] | Potency [6] | Potency [7] | outcome [15] | Potency [18] | Potency [16]

CCCCC(CC)COCCCN (stereo unspecified)
inactive: outcome [12] | Potency [2] | Potency [3] | Potency [4] | outcome [14] | outcome [5] | Potency [6] | Potency [7] | outcome [15] | Potency [19] | Potency [18] | Potency [16]
active: Potency [11] 12.5 µM

O=C(CCN1CCN2CCCC2C1)N1c2ccccc2Sc2ccc(Cl)cc21 (stereo unspecified)
active: Potency [9] 12.6 µM | Potency [10] 12.6 µM | Potency [11] 6.74 µM
inactive: activation [12] -2.53% [at 19 µM] | activity change, negative = cytotoxicity [2] -27.7% [at 18.9 µM] | activity change, negative = cytotoxicity [13] -27.9% [at 19 µM] | viability change, negative = cytotoxic [3] 0.3% [at 15.8 µM] | activity change, negative = cytotoxicity [4] -3.72% [at 15.8 µM] | activation [14] -2.07% [at 15.8 µM] | activity change, negative = cytotoxicity [19] -16.9% [at 19 µM] | caspase-3/7 activation [18] 0.894% [at 19 µM] | max activation [8] 3.92%

COC(=O)CSc1cc(N=c2sc(=O)n3n2CCCC3)c(F)cc1Cl
inactive: Potency [1] | Potency [2] | Potency [4] | Potency [7] | outcome [15] | Potency [19] | Potency [18] | Potency [16] | Potency [17]
active: Potency [11] 63.3 µM
